# Measured values taken from PubChem BioAssay.
# Values without a mark were called inactive. For some of these results: Measured potencies and affinities stand elsewhere. The source made the active and inactive calls. Unless noted, no rule for the calls is given here.
# Legend:
# [1] = antimalarial activity against Dd2 strain (AID 2302;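 active = growth inhibition above 50% at the single 2 µM test dose, taken to imply half-maximal potency below 2 µM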;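 also: 0% = DMSO untreated growth and 100% = chloroquine plus artemisinin killed control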); conditions: P. falciparum Dd2 in RBCs, LDH growth readout, 72 h; at 2 µM; stronger effect = higher value
# [2] = HepG2 cytotoxicity, primary screen, cytotoxicity control for P. falciparum antimalarial project, cell-based, ATP luminescence (AID 2303;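 active = inhibition above 50%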;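 also: 0% = DMSO wells and 100% = digitonin-killed cells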); conditions: HepG2 viability, 24-48 h, at 10 µM, stronger effect = higher value
# [3] = biological target: L-lactate dehydrogenase (Plasmodium falciparum (isolate CDC / Honduras)) (UniProt Q27743); assay: PfLDH activity inhibition – cell lysate, 3D7 strain, counter-screen for P. falciparum growth inhibition project (AID 2304);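 also: 0% = vehicle and 100% = reference inhibitor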; conditions: P. falciparum 3D7 crude extract, LDH APAD/NBT absorbance; at 2 µM; stronger effect = higher value
# [4] = inhibition of 3D7 malaria parasite growth – strain 3D7 (AID 2306);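 also: 0% = DMSO wells and 100% = chloroquine plus artemisinin control wells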; conditions: P. falciparum 3D7 erythrocytic growth, LDH absorbance, 72 h; at 2 µM; stronger effect = higher value
# [5] = biological target: Calcium-dependent protein kinase 1 (Plasmodium falciparum (isolate 3D7)) (UniProt P62344); assay: PfCDPK1 kinase inhibitors, biochemical, TCAMS library (AID 1159585; cut-off not given, nearly all actives have IC50 up to about 0.98 µM;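 also: inhibitors leave more ATP so luminescence rises with inhibition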); conditions: recombinant PfCDPK1, Kinase-Glo ATP depletion luminescence
# [6] = biological target: Plasmodium falciparum protein kinase 6 (PK6, PF3D7_1337100) (UniProt Q8IDW1); assay: PfPK6 kinase inhibitors, biochemical, TCAMS library (AID 1159586); conditions: recombinant PfPK6, Kinase-Glo ATP depletion luminescence
# [7] = biological target: Protein kinase 7 (PK7), Plasmodium falciparum 3D7 (PF3D7_0213400) (UniProt Q7YTF7); assay: inhibition of Plasmodium PK7 catalytic activity – biochemical, TCAMS antimalarial set, Kinase-Glo luminescence (AID 1159587); conditions: recombinant PfPK7, Kinase-Glo ATP depletion luminescence
# [8] = biological target: Calcium-dependent protein kinase 4 (Plasmodium falciparum (isolate 3D7)) (UniProt Q8IBS5); assay: PfCDPK4 kinase inhibitors, biochemical, TCAMS library (AID 1159588; cut-off not given, nearly all actives have IC50 up to about 0.91 µM); conditions: recombinant PfCDPK4, Kinase-Glo ATP depletion luminescence
# Chain of Calcium-dependent protein kinase 4 (Plasmodium falciparum (isolate 3D7)) (Q8IBS5 whole entry, looked up): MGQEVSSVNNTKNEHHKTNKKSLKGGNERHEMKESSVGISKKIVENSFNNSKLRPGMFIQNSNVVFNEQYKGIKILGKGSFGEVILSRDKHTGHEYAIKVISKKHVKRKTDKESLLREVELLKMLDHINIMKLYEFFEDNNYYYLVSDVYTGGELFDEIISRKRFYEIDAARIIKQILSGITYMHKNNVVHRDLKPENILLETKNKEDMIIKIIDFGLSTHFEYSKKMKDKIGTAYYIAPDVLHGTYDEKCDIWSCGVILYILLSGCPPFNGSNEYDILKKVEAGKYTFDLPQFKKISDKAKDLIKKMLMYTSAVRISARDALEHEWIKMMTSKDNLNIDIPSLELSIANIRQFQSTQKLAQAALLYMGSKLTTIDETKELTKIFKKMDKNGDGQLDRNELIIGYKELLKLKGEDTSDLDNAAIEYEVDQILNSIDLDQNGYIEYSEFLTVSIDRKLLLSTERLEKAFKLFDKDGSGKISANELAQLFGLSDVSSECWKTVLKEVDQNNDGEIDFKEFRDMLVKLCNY
# Chain of Plasmodium falciparum protein kinase 6 (PK6, PF3D7_1337100) (Q8IDW1 1-305): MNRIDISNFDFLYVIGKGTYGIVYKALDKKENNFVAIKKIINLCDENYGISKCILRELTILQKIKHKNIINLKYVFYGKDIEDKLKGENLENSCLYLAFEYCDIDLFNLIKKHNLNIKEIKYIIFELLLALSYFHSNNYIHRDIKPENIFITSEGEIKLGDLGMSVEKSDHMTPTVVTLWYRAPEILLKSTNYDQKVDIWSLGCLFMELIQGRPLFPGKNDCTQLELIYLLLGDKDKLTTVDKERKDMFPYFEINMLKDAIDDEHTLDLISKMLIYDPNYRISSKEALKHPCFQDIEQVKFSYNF
# Chain of Calcium-dependent protein kinase 1 (Plasmodium falciparum (isolate 3D7)) (P62344 whole entry, looked up): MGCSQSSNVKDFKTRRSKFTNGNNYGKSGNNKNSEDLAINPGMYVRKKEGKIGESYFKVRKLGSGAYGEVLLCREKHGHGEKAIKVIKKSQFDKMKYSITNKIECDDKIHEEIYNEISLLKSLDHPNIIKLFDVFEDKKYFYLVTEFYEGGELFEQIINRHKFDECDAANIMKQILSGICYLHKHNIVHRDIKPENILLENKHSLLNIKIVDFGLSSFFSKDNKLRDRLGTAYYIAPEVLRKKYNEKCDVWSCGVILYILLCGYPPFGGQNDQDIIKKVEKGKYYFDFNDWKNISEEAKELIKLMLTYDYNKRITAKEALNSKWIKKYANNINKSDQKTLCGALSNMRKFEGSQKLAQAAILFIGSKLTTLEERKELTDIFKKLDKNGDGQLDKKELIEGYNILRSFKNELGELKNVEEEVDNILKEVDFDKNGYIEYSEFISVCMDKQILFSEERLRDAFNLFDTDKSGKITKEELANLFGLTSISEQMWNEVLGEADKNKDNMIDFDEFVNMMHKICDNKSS
# Chain of Protein kinase 7 (PK7), Plasmodium falciparum 3D7 (PF3D7_0213400) (Q7YTF7 1-343): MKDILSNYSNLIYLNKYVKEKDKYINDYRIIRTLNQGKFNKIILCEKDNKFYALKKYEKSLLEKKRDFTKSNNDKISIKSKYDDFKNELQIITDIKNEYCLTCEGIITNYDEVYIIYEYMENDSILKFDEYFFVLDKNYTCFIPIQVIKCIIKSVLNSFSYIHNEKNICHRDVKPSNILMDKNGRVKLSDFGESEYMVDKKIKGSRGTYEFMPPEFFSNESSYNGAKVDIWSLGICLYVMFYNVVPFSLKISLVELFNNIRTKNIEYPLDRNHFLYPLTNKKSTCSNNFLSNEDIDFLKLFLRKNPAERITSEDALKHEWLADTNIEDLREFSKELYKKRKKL
# Chain of L-lactate dehydrogenase (Plasmodium falciparum (isolate CDC / Honduras)) (Q27743 whole entry, looked up): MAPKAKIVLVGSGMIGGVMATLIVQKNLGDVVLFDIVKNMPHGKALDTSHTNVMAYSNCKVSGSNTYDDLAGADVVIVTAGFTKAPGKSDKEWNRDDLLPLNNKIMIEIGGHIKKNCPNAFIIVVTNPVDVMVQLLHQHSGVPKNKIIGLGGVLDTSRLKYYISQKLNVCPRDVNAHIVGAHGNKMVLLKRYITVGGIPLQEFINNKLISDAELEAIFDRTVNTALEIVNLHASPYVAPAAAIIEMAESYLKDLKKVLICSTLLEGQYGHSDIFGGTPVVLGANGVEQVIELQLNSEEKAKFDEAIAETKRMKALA
SMILES,growth inhibition [1],inhibition [2],inhibition [3],growth inhibition [4],outcome [5],outcome [6],outcome [7],outcome [8]
COc1ccc(-c2ccc(NC(=O)c3cccc(Cl)c3)cc2)cc1CN(C)CCN(C)C,35%,22%,-3%,100% (active),inactive,inactive,inactive,inactive
CN1CCC(NCc2cccc(-c3cnc(NCc4ccccc4)nc3)c2)CC1,67% (active),12%,4%,102% (active),inactive,inactive,inactive,inactive
CCN(CC)CCN(Cc1ccc(-c2ccc(C(F)(F)F)cc2)cc1)C(=O)Cn1c(CCc2cc(F)c(F)cc2F)nc(=O)c2ccccc21,50% (active),39%,-4%,99% (active),inactive,inactive,inactive,inactive
Cc1cc(C)cc(NC(=S)NCCCCN2CCN(c3cccc(Cl)c3)CC2)c1,13%,11%,3%,88% (active),inactive,inactive,inactive,inactive
COc1ccc(-c2ccc(NC(=O)c3ccc(Cl)cc3)cc2)cc1CN1CCC(O)CC1,15%,20%,5%,89% (active),inactive,inactive,inactive,inactive
CC(C)N1CCN(c2ccc(OCCCCN3CCN(c4cccc(Cl)c4Cl)CC3)cc2Cl)CC1,34%,63% (active),-1%,89% (active),inactive,inactive,inactive,inactive
CC(CN1CCN(C)CC1)C(=O)Nc1cccc(-c2ccc(-c3nc4ccc(F)cc4[nH]3)cc2)c1 (stereo not drawn),98% (active),10%,1%,101% (active),inactive,inactive,inactive,inactive
COCCNCc1ncsc1-c1ccc2c(Nc3ccc(Oc4ccccc4)cc3)ccnc2c1,93% (active),34%,-7%,91% (active),inactive,inactive,inactive,inactive
CCc1c(C(=O)NC2CCC(N3CCC(c4ccccc4C)CC3)CC2)[nH]c2ccc(OC)cc12 (stereo not drawn),100% (active),78% (active),-1%,101% (active),inactive,inactive,inactive,inactive
CC(C)CC(=O)N1CCNC[C@@H]1C(=O)NCc1ccc(Cl)c(Cl)c1,16%,-3%,-3%,99% (active),inactive,inactive,inactive,inactive
NC1CCCN(Cc2ccc(-c3cccc(-c4nc5ccc(F)cc5[nH]4)c3)cc2)C1 (stereo not drawn),75% (active),54% (active),1%,100% (active),inactive,inactive,inactive,inactive
Cc1cc2cc(/C=C/C(=O)NC3CCC(CCN4CCc5ccc(C#N)cc5CC4)CC3)ccc2[nH]1 (stereo not drawn),49%,6%,-1%,85% (active),inactive,inactive,inactive,inactive
O=C(Nc1ccc(-c2nc3ccccc3[nH]2)cc1)c1ccc(Cl)c([N+](=O)[O-])c1,4%,6%,1%,99% (active),inactive,inactive,inactive,inactive
N#Cc1cc([N+](=O)[O-])ccc1-n1nc(C(N)=O)n(Cc2cccc(F)c2)c1=S,100% (active),6%,-4%,100% (active),inactive,inactive,inactive,inactive
Cc1cc2ccccc2n1CC(=O)N1CC(C(=O)N2CCCCC2)Oc2ccccc21 (stereo not drawn),77% (active),-1%,2%,99% (active),inactive,inactive,inactive,inactive
O=c1cc(NCCCNC2CCOc3c(Cl)cccc32)[nH]c2ccccc12 (stereo not drawn),27%,-3%,3%,96% (active),inactive,inactive,inactive,inactive
O=C(/C=C/c1ccc(Cl)c(Cl)c1)N1CCC(CN2CCC(c3nc4ccccc4n3CCCO)CC2)CC1,-4%,60% (active),-8%,96% (active),inactive,inactive,inactive,inactive
CCOC(=O)Cc1nc(N)c(C(=O)OCC)[nH]1,24%,2%,-1%,94% (active),inactive,inactive,inactive,inactive
Nc1nc(Nc2ccc(Cl)cc2)nc2ccccc12,21%,6%,-2%,101% (active),inactive,inactive,inactive,inactive
O=c1c2ccc(F)cc2sn1-c1ccc(Cl)cc1,11%,8%,-2%,98% (active),inactive,inactive,inactive,inactive
Cc1ccccc1OCC(O)CN1CCC(C2CCN(CC(O)COc3ccccc3C)CC2)CC1 (stereo not drawn),51% (active),12%,-4%,100% (active),inactive,inactive,inactive,inactive

SMILES,growth inhibition [1],inhibition [2],inhibition [3],growth inhibition [4],outcome [5],outcome [6],outcome [7],outcome [8]
Cc1nc(-c2nc(N3CCC(O)CC3)ncc2-c2ccsc2)sc1C,35%,6%,-2%,83% (active),inactive,inactive,inactive,inactive
COc1cc2nc(NCC3CCCCC3)nc(NCc3ccccc3)c2cc1OC,101% (active),18%,7%,101% (active),inactive,inactive,inactive,inactive
CC(O)C1CCCCN1C(=O)c1cccc(-c2ccc(-c3nc4ccccc4[nH]3)s2)c1 (stereo not drawn),23%,24%,-1%,100% (active),inactive,inactive,inactive,inactive
O=C(NCc1ccccn1)C(c1cc2ccccc2o1)N1CCN(C(c2ccccc2)c2ccccc2)CC1 (stereo not drawn),68% (active),17%,0%,95% (active),inactive,inactive,inactive,inactive
COc1cc(Cc2cnc(N)nc2N)cc(OC(C)C)c1OC,15%,10%,0%,91% (active),inactive,inactive,inactive,inactive
Cc1nn(-c2ccnc3cc(Cl)ccc23)c(C)c1C(=O)NCc1cc(Cl)cc(Cl)c1,53% (active),-10%,-1%,97% (active),inactive,inactive,inactive,inactive
Cc1ccccc1CNc1ccc2nc(N)nc(N)c2c1,90% (active),59% (active),-3%,101% (active),inactive,inactive,inactive,inactive
O=C(NC1CC1)c1ccc(N2CCC(Oc3ccc(F)cc3)CC2)nc1,79% (active),-2%,-1%,89% (active),inactive,inactive,inactive,inactive
Nc1nc(N)c2c(ccn2Cc2cc3c(cc2Cl)OCO3)n1,11%,67% (active),-3%,98% (active),inactive,inactive,inactive,inactive
O=C(NCCCCN1CCC(c2ccc3ccccc3c2)CC1)c1ccc(NC(=O)c2ccc(Cl)cc2)cc1,93% (active),24%,-4%,102% (active),inactive,inactive,inactive,inactive
COc1ccc(CN2CCC(Oc3cccc(NC(=O)c4ccc(C(F)(F)F)cc4)c3)CC2)cc1,20%,35%,-6%,95% (active),inactive,inactive,inactive,inactive
N=c1n(CCN2CCCCC2)c2ccccc2n1CC(=O)c1cccc([N+](=O)[O-])c1,0%,10%,-1%,94% (active),inactive,inactive,inactive,inactive
COc1ccc2nc(C)cc(NN=Cc3cccc(F)c3)c2c1,100% (active),2%,1%,100% (active),inactive,inactive,inactive,inactive
Cc1cc(NC2CCN(Cc3ccccc3)CC2)nc(NCCCCc2ccccc2)n1,60% (active),65% (active),2%,100% (active),inactive,inactive,inactive,inactive
COc1ccc(-c2nc(NC(=O)CS(=O)(=O)c3ccc(F)cc3)sc2C)cc1,99% (active),20%,-3%,100% (active),inactive,inactive,inactive,inactive
CN(C)C(=O)CC(=O)NCc1c(Cl)cccc1Cl,2%,2%,-4%,95% (active),inactive,inactive,inactive,inactive
FC(F)(F)c1ccc2nc(-c3ccc(-c4cccc(CNCC5CCCO5)c4)s3)[nH]c2c1 (stereo not drawn),99% (active),37%,-7%,99% (active),inactive,inactive,inactive,inactive
Nc1ncc(-c2cccc(CCN3CCOCC3)c2)cc1-c1nc2ccc(Br)cc2[nH]1,98% (active),60% (active),4%,101% (active),inactive,inactive,inactive,inactive
CCC(C)CN1CCN(c2ccc(NC(=O)c3cccs3)cc2)CC1C (stereo not drawn),94% (active),-3%,1%,94% (active),inactive,inactive,inactive,inactive
CCOC(=O)NCCSC(C)(C)[C@H](NC(=O)[C@H](Cc1cc2ccccc2s1)[C@H](CC)N(O)C=O)C(=O)Nc1nccs1,98% (active),11%,1%,98% (active),inactive,inactive,inactive,inactive
